PAX8 reporter = inhibitors of PAX8 transcriptional activity in RMG-I cells; RMG-I TPO-luciferase reporter, SteadyGlo, 24 h; inhibition, % at 12.6 µM; 1.2% of 360,000 active;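 active = mean replicate inhibition at least 60% with every replicate also reaching 60%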;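 also: luciferase light reporting Pax8 driven TPO promoter activity; plate controls were median of neutral control wells for no effect and mitoxantrone controls for full effect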
EWS-Fli block = blocks EWS/Fli oncoprotein-driven transcription; A673 NR0B1-luciferase reporter, viability-normalised; inhibition, % at 12.6 µM; 0.67% of 350,000 active; AID 651661;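 active = mean inhibition of at least 50% after viability correction, with every replicate also passing that limit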;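 also: firefly luciferase signal divided by Alamar Blue viability fluorescence both relative to DMSO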
esBAF inh = SWI/SNF esBAF complex inhibition; mouse ES cells, Bmi1-luciferase knock-in reporter, 24 h; 100% = twice the neutral-well signal; 2% of 350,000 active; reporter increase, % at 12.5 µM; in the data active = activation above about 40%;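 also: 0% = median of the plate's neutral control wells and 100% = double that signal; a rise in the Bmi1 reporter signal indicates esBAF inhibition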
MITF TRPM1 inh = inhibitors of MITF-driven TRPM1 promoter in melanoma cells. 0.83% of 330,000 active. inhibition, % at 12.5 µM. SK-MEL-5 TRPM1 promoter luciferase, 24 h. AID 488899;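 active = mean inhibition across replicates of 60% or more, whatever share of single replicates reaches that level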
Wnt act = Wnt/beta-catenin pathway activation. Wnt/beta-catenin reporter cell assay, activator, plate reader. activation, % at 9.35 µM. AID 743398. 1.2% of 300,000 active; in the data active = activation above about 30%, passing the limit was not always enough;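 also: 0% = neutral control wells and 100% = positive control wells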
MITF act = activators of MITF-driven TRPM1 promoter activity in SK-MEL-5 cells | activation, % at 12.5 µM | AID 588334 | SK-MEL-5 TRPM1-promoter luciferase, 24 h; % of positive control, neutral wells = 0 | 0.75% of 300,000 active;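 active = mean activation of at least 80% with every replicate also reaching 80%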;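 also: 0% = neutral control wells and 100% = parthenolide positive control wells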
An asterisk follows results filed as active. Rows were chosen to be rich in hits. Some 4% of all compounds tested hit in one or more screens of this group.

For Cc1ccc([N+](=O)[O-])cc1N=Nc1c(C)[nH]n(C(N)=S)c1=O the results were PAX8 reporter 2, EWS-Fli block 14, esBAF inh -4, MITF TRPM1 inh -19, Wnt act -5 and MITF act 17.
For CC=Cc1ccc2n(c1=O)C[C@@H]1[C@@H](CO)[C@H](C(=O)NCC3CC3)N(C(=O)CC3CC3)[C@H]21 (mixture of isomers) the results were PAX8 reporter -1, EWS-Fli block -9 and esBAF inh 3.
Cc1ccc(O)c(NC(=O)c2noc3c2CCCCC3)c1 was read as PAX8 reporter -70, EWS-Fli block -39, esBAF inh 51*, MITF TRPM1 inh -23, Wnt act 27 and MITF act 25.
Screening S=C(c1ccc(-c2cccc(Cl)c2)o1)N1CCOCC1 returned EWS-Fli block -72, esBAF inh inconclusive, MITF TRPM1 inh -134, Wnt act -3 and MITF act 139*.
For CN1c2ccccc2C(C)(C)C12C=Nc1c(cc(N3CCOCC3)c3ccccc13)O2 (centres undefined) the results were PAX8 reporter 72*, esBAF inh -7, MITF TRPM1 inh 12, Wnt act 3 and MITF act -13.
Screening CCC(=O)N[C@H]1CC[C@H](CC(=O)NCC2CC2)O[C@H]1CO returned PAX8 reporter 2 and EWS-Fli block 4.
`Cc1csc(SCc2nnc(-c3ccc(Cl)cc3)o2)n1` gave esBAF inh 60*, MITF TRPM1 inh -48 and MITF act 50.
For Cc1ccc(N=C2N=C(N)c3ccccc32)cc1C the results were esBAF inh 55*, MITF TRPM1 inh 4 and MITF act -3.
Fc1ccc(-c2ccc(C3[C@@H]4CN(Cc5cccc(F)c5)C[C@H]3N4)cc2)cc1 (some centres undefined) was read as PAX8 reporter 27 and EWS-Fli block -11.
For C[C@@H]1CCCCO[C@H](CN(C)S(=O)(=O)c2cn(C)cn2)[C@H](C)CN([C@@H](C)CO)C(=O)c2cc(NC(=O)Nc3ccc(F)cc3)ccc2O1 the results were PAX8 reporter -11, EWS-Fli block 0 and esBAF inh 6.
`C(=N\n1cnnc1)/c1ccccc1OCCOc1ccccc1` gave esBAF inh 61*, MITF TRPM1 inh -31, Wnt act 3 and MITF act 36.
`COc1ccc(/C=N/Nc2nccnc2Cl)c(OC)c1` gave PAX8 reporter -103, EWS-Fli block -116, MITF TRPM1 inh -84 and MITF act 88*.
Screening O=C(Nc1ccccc1F)c1cccc(C(=O)Nc2ccccc2F)c1 returned PAX8 reporter -41, EWS-Fli block 0, MITF TRPM1 inh -13, Wnt act 2 and MITF act 11.
Screening CC=Cc1ccc2n(c1=O)C[C@@H]1[C@@H](CO)[C@H](C(=O)Nc3ccc(-c4ccccc4)cc3)[C@H]2N1C(C)=O (mixture of isomers) returned PAX8 reporter 8 and EWS-Fli block -7.
COc1ccc2c3c(n(C)c2c1)[C@@H](CO)N(C(C)=O)CC31CCN(C(=O)Nc2ccc(F)cc2)CC1 was read as EWS-Fli block 21.
For Cc1cccc(-c2nc3cc([N+](=O)[O-])ccc3o2)c1 the results were PAX8 reporter -99, EWS-Fli block -81, esBAF inh 57*, MITF TRPM1 inh -89, Wnt act 28 and MITF act 91*.
O=C(O)CCc1ccc(-c2ccc(Br)cc2)n1NC(=O)c1ccc([N+](=O)[O-])cc1 was read as PAX8 reporter 3, EWS-Fli block 7, esBAF inh -9, MITF TRPM1 inh -7, Wnt act 1 and MITF act 1.
CCN1/C(=C/c2sc(-c3ccccc3C)c[n+]2C)Sc2ccccc21 was read as PAX8 reporter 98*, EWS-Fli block 65*, MITF TRPM1 inh 86*, Wnt act -2 and MITF act -85.
For CC(C)c1ccc(C(O)c2cnc(C(C)C)n2C)cc1 (centres undefined) the results were PAX8 reporter -111, EWS-Fli block -91, esBAF inh 73*, MITF TRPM1 inh -33, Wnt act 8 and MITF act 40.
Screening Cc1ccc(S(=O)(=O)N(C)C[C@@H]2OCCCC[C@@H](C)Oc3ccc(NC(=O)Nc4cccc5ccccc45)cc3C(=O)N([C@@H](C)CO)C[C@@H]2C)cc1 returned PAX8 reporter -13, EWS-Fli block -7 and esBAF inh 0.
Screening C=CCNc1nc(C(=O)OC(C)C(=O)c2ccc(C)cc2)cs1 (centres undefined) returned PAX8 reporter -88, EWS-Fli block -13, esBAF inh 57*, MITF TRPM1 inh -36, Wnt act 22 and MITF act 29.
N/C(=N\OCc1ccc([N+](=O)[O-])cc1)c1ccccn1 was read as MITF TRPM1 inh 73* and MITF act -71.
CCCCNS(=O)(=O)c1ccc(NC(=O)C(Sc2ccccc2)c2ccccc2)cc1 (centres undefined) was read as PAX8 reporter 72*, esBAF inh -1, MITF TRPM1 inh 1, Wnt act -2 and MITF act -1.
O=C(NCC1CC1)[C@@H]1[C@@H](CO)[C@@H]2Cn3c(ccc(C4=CCCCC4)c3=O)[C@@H]2N1Cc1ccccc1F was read as EWS-Fli block -2 and esBAF inh 3.
COc1ccc(NC(=O)Nc2ccc3c(c2)C(=O)N([C@H](C)CO)C[C@@H](C)[C@H](CN(C)S(=O)(=O)c2cccs2)OCCCC[C@@H](C)O3)cc1 was read as EWS-Fli block 22 and esBAF inh 6.
`Cc1c(C(=O)N2C[C@@H](C)O[C@@H](C)C2)oc2c(F)cccc12` gave PAX8 reporter -135, EWS-Fli block -85, esBAF inh 70*, MITF TRPM1 inh -68, Wnt act 12 and MITF act 73.
For COc1cccc(C(=O)Nc2ccc3c(c2)C(=O)N(C)C[C@@H](OC)[C@@H](C)CN[C@H](C)CO3)c1 the results were EWS-Fli block -2 and esBAF inh 3.
For COc1ccccc1S(=O)(=O)N1CC[C@@H]2[C@H](CO)Nc3ccc(-c4ccc(F)cc4)cc3[C@@H]21 the results were PAX8 reporter 67*, EWS-Fli block -13 and esBAF inh 5.
For NCC[C@H]1CC[C@@H](NC(=O)CCN2CCCCC2)[C@H](CO)O1 the results were PAX8 reporter -8, EWS-Fli block -6 and esBAF inh -1.
Screening Cc1ccc(S(=O)(=O)NCC[C@H]2CC[C@H](NC(=O)NC(C)C)[C@@H](CO)O2)cc1 returned PAX8 reporter -4, EWS-Fli block 4 and esBAF inh 0.
`CN(C)S(=O)(=O)c1ccc(C(=O)NCCOc2ccc(F)cc2)cc1` gave EWS-Fli block -66, esBAF inh 61*, MITF TRPM1 inh -55, Wnt act 21 and MITF act 65.
O=C(Nc1ccccc1)N1CCCC2CCCCC21 (centres undefined) was read as esBAF inh 52*, MITF TRPM1 inh -62, Wnt act -2 and MITF act 61.

Screening results (PubChem)
